Compounds without any hit were thinned out: in the full panel of roughly 83,000, 20% have a hit.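 Treatment: one concentration, 48 hours, 96-well format. Scoring: percent growth, with anything below 10 considered active.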 Unmarked numbers belong to inactive results. Calls of active or inactive are those of the source.
Columns and labels:
Assay in all cases: NCI-60 one-dose screen, 48 h (100 = growth as untreated, 0 = no growth, -100 = all killed)
Conditions in all cases: 10 µM unless noted
NCI-H23 lung = tested on: NCI-H23 lung
NCI-H322M lung = tested on: NCI-H322M lung
HOP-62 NSCLC = tested on: HOP-62 NSCLC
NCI-H460 lung = tested on: NCI-H460 lung
HOP-92 NSCLC = tested on: HOP-92 NSCLC
NCI-H522 lung = tested on: NCI-H522 lung
A549/ATCC NSCLC = tested on: A549/ATCC NSCLC
786-0 renal = tested on: 786-0 renal
COLO 205 colon = tested on: COLO 205 colon
DU-145 prostate = tested on: DU-145 prostate

Cc1nc2ccccc2c(/C=C/c2ccccc2)c1C(=O)/C=C/c1ccc(Cl)cc1
growth (NCI-H23 lung): 34.8%
growth (NCI-H322M lung): 50%
growth (HOP-62 NSCLC): 11.7%
growth (NCI-H460 lung): -37.6% (active)
growth (HOP-92 NSCLC): 46.9%
growth (NCI-H522 lung): -18.9% (active)
growth (A549/ATCC NSCLC): 25.3%
growth (786-0 renal): 2.52% (active)
growth (COLO 205 colon): 31.3%
growth (DU-145 prostate): 4.72% (active)

COC(=O)C1(C)CCC[C@]2(C)[C@H]3C[C@H]4C(C(C)C)=C[C@]3(CC[C@@H]12)[C@H]1[C@@H]4[C@@H](OCC#CCN2CCOCC2)CC[C@@H]1OCC#CCN1CCOCC1 (some centres undefined)
growth (NCI-H23 lung): 82.6%
growth (NCI-H322M lung): 102%
growth (HOP-62 NSCLC): 85.3%
growth (NCI-H460 lung): 94%
growth (HOP-92 NSCLC): 54.9%
growth (NCI-H522 lung): 74.4%
growth (A549/ATCC NSCLC): 66.8%
growth (786-0 renal): 86.1%
growth (COLO 205 colon): 89.2%
growth (DU-145 prostate): 95.5%

O=c1oc2ccc(Br)cc2c(=O)n1-c1ccc(Cl)cc1F
growth (NCI-H23 lung): 2.82% (active)
growth (NCI-H322M lung): 5.97% (active)
growth (HOP-62 NSCLC): 2.2% (active)
growth (NCI-H460 lung): 2.87% (active)
growth (HOP-92 NSCLC): -12.6% (active)
growth (NCI-H522 lung): -1.53% (active)
growth (A549/ATCC NSCLC): 8.23% (active)
growth (786-0 renal): -1.15% (active)
growth (COLO 205 colon): 21.5%
growth (DU-145 prostate): 16.4%

COc1ccc2[nH]c(O)c(N=NC(=O)c3oc4ccccc4c3C)c2c1
growth (NCI-H23 lung): 10.6%
growth (NCI-H322M lung): 30.6%
growth (HOP-62 NSCLC): -24.1% (active)
growth (NCI-H460 lung): -22.8% (active)
growth (HOP-92 NSCLC): -44% (active)
growth (NCI-H522 lung): 54.3%
growth (A549/ATCC NSCLC): -23.6% (active)
growth (786-0 renal): -66.9% (active)
growth (COLO 205 colon): 22.8%
growth (DU-145 prostate): 17.6%

O=C(Nc1ccc(N2CCNCC2)cn1)c1[nH]ncc1Nc1ncnc2sc3c(c12)CCC3
growth (NCI-H23 lung): 10.7%
growth (NCI-H322M lung): 63.8%
growth (HOP-62 NSCLC): 76.2%
growth (NCI-H460 lung): -59.2% (active)
growth (HOP-92 NSCLC): 37.9%
growth (NCI-H522 lung): 35.9%
growth (A549/ATCC NSCLC): -51.7% (active)
growth (786-0 renal): -85.5% (active)
growth (COLO 205 colon): 22.8%
growth (DU-145 prostate): -52.1% (active)

c1ccc(CNc2nc(Nc3ccccc3)nc3ccccc23)cc1
growth (NCI-H23 lung): 64.6%
growth (NCI-H322M lung): 46.5%
growth (HOP-62 NSCLC): -9% (active)
growth (NCI-H460 lung): 48.2%
growth (HOP-92 NSCLC): -2.52% (active)
growth (NCI-H522 lung): 40.7%
growth (A549/ATCC NSCLC): 29.6%
growth (786-0 renal): 38.5%
growth (COLO 205 colon): 75.1%
growth (DU-145 prostate): 40.5%

N#CC(C#N)=Cc1c(-c2ccccc2)[nH]c2ccccc12
growth (NCI-H23 lung): 41%
growth (NCI-H322M lung): 61%
growth (HOP-62 NSCLC): 35.6%
growth (NCI-H460 lung): 16.9%
growth (HOP-92 NSCLC): 45.1%
growth (NCI-H522 lung): 50.2%
growth (A549/ATCC NSCLC): 37.1%
growth (786-0 renal): 40%
growth (COLO 205 colon): 20.4%
growth (DU-145 prostate): 15.7%

COC(=O)/C(CCC=C(C)C)=C1\[C@@H](OC(C)=O)C[C@@]2(C)[C@H]1C[C@@H](O)[C@H]1[C@@]3(C)CC[C@H](NCc4ccccc4)[C@@H](C)[C@@H]3CC[C@@]12C
growth (NCI-H23 lung): 81.4%
growth (NCI-H322M lung): 91.5%
growth (HOP-62 NSCLC): 84%
growth (NCI-H460 lung): 45.1%
growth (HOP-92 NSCLC): 48.8%
growth (NCI-H522 lung): 80%
growth (A549/ATCC NSCLC): 59%
growth (786-0 renal): 55.4%
growth (COLO 205 colon): 50%
growth (DU-145 prostate): 74.8%

O=S1(=O)N(Cc2ccccc2)[C@@H](Cc2ccccc2)[C@H](O)[C@H](O)[C@H](Cc2ccccc2)N1Cc1ccccc1
growth (NCI-H23 lung): 1.32% (active)
growth (NCI-H322M lung): 12.6%
growth (HOP-62 NSCLC): 18.4%
growth (NCI-H460 lung): -44.8% (active)
growth (HOP-92 NSCLC): 4.2% (active)
growth (NCI-H522 lung): 9.21% (active)
growth (A549/ATCC NSCLC): 6.12% (active)
growth (786-0 renal): -1.43% (active)
growth (COLO 205 colon): -0.273% (active)
growth (DU-145 prostate): -23.4% (active)

O=C1C(Cl)=C(NCc2ccco2)C(=O)c2ccccc21
growth (NCI-H23 lung): 37.3%
growth (NCI-H322M lung): 115%
growth (HOP-62 NSCLC): 37%
growth (NCI-H460 lung): 54.5%
growth (HOP-92 NSCLC): 103%
growth (NCI-H522 lung): 75.9%
growth (A549/ATCC NSCLC): 47.4%
growth (786-0 renal): 113%
growth (COLO 205 colon): 84.8%
growth (DU-145 prostate): 15.6%

CCOc1cc2c(cc1OCC)C(c1cc(C)c(O)c(C)c1)NCC2 (centres undefined)
growth (NCI-H23 lung): 100%
growth (NCI-H322M lung): 92.2%
growth (HOP-62 NSCLC): 107%
growth (NCI-H460 lung): 100%
growth (HOP-92 NSCLC): 88.5%
growth (NCI-H522 lung): 91%
growth (A549/ATCC NSCLC): 95.5%
growth (786-0 renal): 94.3%
growth (COLO 205 colon): 106%
growth (DU-145 prostate): 111%

COc1cccc2c1C=C1CCCCC3=Cc4c(OC)cccc4OC13O2
growth (NCI-H23 lung): 55.9%
growth (NCI-H322M lung): 61.2%
growth (HOP-62 NSCLC): 56.8%
growth (NCI-H460 lung): 25.4%
growth (HOP-92 NSCLC): 46.8%
growth (NCI-H522 lung): 32.7%
growth (A549/ATCC NSCLC): 45.8%
growth (786-0 renal): 41.7%
growth (COLO 205 colon): 30.6%
growth (DU-145 prostate): 63.5%

COc1ccc(Nc2nc(N/N=C/c3ccc(O)cc3)nc(Nc3ccc([N+](=O)[O-])cc3)n2)cc1
growth (NCI-H23 lung): 103%
growth (NCI-H322M lung): 110%
growth (HOP-62 NSCLC): 107%
growth (NCI-H460 lung): 107%
growth (HOP-92 NSCLC): 109%
growth (NCI-H522 lung): 95.3%
growth (A549/ATCC NSCLC): 104%
growth (786-0 renal): 105%
growth (COLO 205 colon): 111%

O=C(c1ccccc1)N(C(=S)NCCc1ccc(Cl)cc1)c1ccccc1
growth (NCI-H23 lung): 95.5%
growth (NCI-H322M lung): 103%
growth (HOP-62 NSCLC): 103%
growth (NCI-H460 lung): 107%
growth (HOP-92 NSCLC): 75.2%
growth (NCI-H522 lung): 92.5%
growth (A549/ATCC NSCLC): 97.2%
growth (786-0 renal): 92.4%
growth (COLO 205 colon): 139%
growth (DU-145 prostate): 79.7%

From PubChem BioAssay (NCI)
